# According to PubChem BioAssay (Tox21):
# Records with an inconclusive call do not appear. Unmarked numbers belong to inactive results. The source made the active and inactive calls. Calls come from the whole dose curve; as a rule, active = well fitted cell-killing curve with a large enough effect in the repeat runs; inconclusive = weak or mixed curves; inactive = flat fitted curve, though single readings scatter.
# Experiment: qHTS assay to identify small molecule antagonists of the estrogen receptor beta (ER-beta) signaling pathway - cell viability counter screen (AID 1259382); note: nearly all actives have a fitted effect of over 55% in size
# Details: ER-beta-UAS-bla HEK293T viability, CellTiter-Glo luminescence, 16 h; series mostly up to 92.4 µM
# Description: U.S. Tox21 Program National Center for Advancing Translational Sciences [NCATS] NIH Chemical Genomics Center [NCGC] U.S. Environmental Protection Agency [EPA] National Institutes of Environmental Health Sciences [NIEHS] National Toxicology Program [NTP] U.S. Food and Drug Administration [FDA] Tox21 Assay Overview: Estrogen receptor (ER), a nuclear hormone receptor, plays an important role in development, metabolic homeostasis and reproduction. Two subtypes of ER, ER-alpha and ER-beta, have similar expression patterns with some uniqueness in both types. Endocrine disrupting chemicals (EDCs) and their interactions with steroid hormone receptors like ER causes disruption of normal endocrine function. To identify the compounds that inhibit ER signaling, an ER-beta-UAS-bla GripTite cell line (Life Technologies, Madison, WI, USA) containing a beta-lactamase reporter gene under the control of an UAS response element was used to screen Tox21 10K compound library. The cytotoxicity of the Tox21 compound library against the ER-beta-bla cell line was tested in parallel by measuring the cell viability using CellTiter-Glo assay in the same wells.
# Tox21 Assay Protocol Summary: ER-beta-UAS-bla HEK293T cells were dispensed at 2,000 cells/4 uL of assay medium containing 2% charcoal stripped FBS per well into black wall/clear-bottom 1536-well plates using a Multidrop Combi (ThermoFisher Scientific, Waltham, MA) dispenser. After the assay plates were incubated at a 37C and 5% CO2 for 6 hr, 23 nL of compounds dissolved in DMSO, positive controls or DMSO only was transferred to the assay plate by a Pintool station (Kalypsys, San Diego, CA), followed by addition of 1 uL (1nM as final concentration) of 17-beta-estradiol (E2) in assay medium using a Flying Reagent Dispenser (FRD, Aurora Discovery, San Diego, CA). The plates were incubated at 37C and 5% CO2 for 16 hr. Then 1 uL of LiveBLAzer B/G FRET substrate was added using a Flying Reagent Dispenser, the plates were incubated at room temperature for 2 hours, and fluorescence intensity was measured by an Envision plate reader (PerkinElmer, Shelton, CT). For cell viability readout that measures cytotoxicity, 4 uL/well of CellTiter-Glo reagent was added into the assay plates using a FRD. After 30 min incubation at room temperature, the luminescence intensity in the plates was measured using a ViewLux (PerkinElmer) plate reader.
# % is set by controls: 0 for no effect and ±100 for the full control effect.
Structure (SMILES),outcome,"activity change, negative = cytotoxicity"
COc1ccc(NS(=O)(=O)c2ccc(N)cc2)nn1,inactive,
O=c1[nH]c(=O)c2[nH]c(=O)[nH]c2[nH]1,,3.94% [at 8.39 µM]
Cc1nc2n(c(=O)c1CCN1CCC(C(=O)c3ccc(F)cc3)CC1)CCS2,inactive,
COc1ccc(/C=N/NC(=O)c2ccncc2)cc1OC,inactive,
CC(=O)/C=C/c1ccco1,inactive,
O=S(=O)(O)SSS(=O)(=O)O,inactive,
Cc1nc(C)nc(N2C[C@@H](C)N(c3ccnc([C@@H](C)O)n3)[C@@H](C)C2)n1,inactive,
C=CCOCC(CO)(COCC=C)COCC=C,inactive,
CC(C)CCCCCCOC(=O)C1CCCCC1C(=O)OCCCCCCC(C)C (stereo not given),inactive,
Nc1ccc(S(=O)(=O)NC(=O)c2ccccc2)cc1,inactive,
Cc1ccccc1C(=O)N1CC/C(=N\OS(=O)(=O)O)c2ccc(Cl)cc21,inactive,
O=C(O)CCNC(=O)c1ccccc1,inactive,
CC(C)(CO)[C@@H](O)C(=O)NCCCO,inactive,
Nc1nc(=O)n([C@@H]2O[C@H](CO)[C@@H](O)[C@@H]2F)cc1I,inactive,
O=S(=O)(O)c1cc(O)ccc1O,inactive,
CCOC(=O)CC(CC(=O)OCC)(OC(C)=O)C(=O)OCC,inactive,
COc1cc([N+](=O)[O-])ccc1N,inactive,
CC(=O)OC(C)c1ccccc1 (stereo not given),inactive,
C[Si]1(C)N[Si](C)(C)N[Si](C)(C)N1,inactive,
C=C(C)C(=O)OCCCCCCOC(=O)C(=C)C,inactive,

Structure (SMILES),outcome,"activity change, negative = cytotoxicity"
NC(Cc1c[nH]c2ccccc12)C(=O)O (stereo not given),inactive,
CC(=O)N1CCN(c2ccc(O)cc2)CC1,inactive,
CCCCCCCCCCCCC,inactive,
NC(=O)NNC(N)=O,inactive,
CN(C1CCCCC1)S(=O)(=O)c1ccccc1N,inactive,
O=C(Nc1cccc(C2=NCCN2)c1)Nc1cccc(C2=NCCN2)c1,,-2.3% [at 19 µM]
C[C@H](CCC(=O)NCC(=O)O)[C@H]1CC[C@H]2[C@@H]3[C@H](O)C[C@@H]4C[C@H](O)CC[C@]4(C)[C@H]3C[C@H](O)[C@]12C,inactive,
NS(=O)(=O)c1ccccc1OC(F)(F)F,inactive,
O=C1NC2NC(=O)NC2N1 (stereo not given),inactive,
BrC/C=C/CBr,,3.59% [at 19 µM]
CCCCCCCC/C=C\CCCCCCCC(=O)OC[C@@H](O)[C@H]1OC[C@H](O)[C@H]1O,inactive,
Nc1cc(Cl)cc(S(=O)(=O)O)c1O,inactive,
O=c1cc(O)c(Cl)c[nH]1,inactive,
Nc1cc(C(=O)O)ccc1Cl,inactive,
CC(C)c1ccccc1O,inactive,
CC(C)CCCC(C)CC=O (stereo not given),inactive,
COc1ccc(N=Nc2cc(C)c(N=Nc3ccc(S(=O)(=O)O)cc3)cc2OC)cc1,inactive,
O=C1CC[C@H](C(=O)N2CCCCC2)N1,inactive,
CC1CCC(C(C)(C)S)C(=O)C1 (stereo not given),inactive,
CCCCCCCCCOCC1CO1 (stereo not given),inactive,
